Screens deposited in PubChem BioAssay by National Center for Advancing Translational Sciences (NCATS).
Many of the other results were omitted from the sample, so hits are more common in it than they were.
FBPA Giardia inh – qHTS Assay for Inhibitors of Fructose-1,6-bisphosphate Aldolase from Giardia Lamblia; purified Giardia FBPA; AID 2451, 2010; Potency, µM (series often up to 59.6 µM), for the others: at the top dose activity, negative = inhibition, most hits filed as inhibitors; 290,000 tested, 0.71% active; also: potency is read from the fitted curve at half-maximal effect; % is scaled to controls: 0 for no effect and ±100 for the full control effect; nearly all actives have a fitted effect of over 55% in size
Target sequence (A8B2U2 whole entry, looked up): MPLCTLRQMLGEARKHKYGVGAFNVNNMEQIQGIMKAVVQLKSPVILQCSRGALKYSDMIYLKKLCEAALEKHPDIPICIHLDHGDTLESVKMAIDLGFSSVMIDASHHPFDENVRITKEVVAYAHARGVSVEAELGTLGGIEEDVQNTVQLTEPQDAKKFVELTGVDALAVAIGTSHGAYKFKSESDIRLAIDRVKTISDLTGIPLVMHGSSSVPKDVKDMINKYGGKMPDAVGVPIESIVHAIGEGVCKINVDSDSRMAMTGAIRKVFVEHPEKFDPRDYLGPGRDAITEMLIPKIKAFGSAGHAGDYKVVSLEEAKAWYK
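40 nM FBPA preincubated 10 min at RT with compound (up to 57.5 uM final), then substrate plus GAPDH/TPI/NAD/arsenate coupling and diaphorase/resazurin added. Fluorescence read after 20 min at RT, 525/598 nm.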
TbPYK inhibitor – qHTS of Trypanosoma Brucei Inhibitors. pyruvate kinase (Trypanosoma brucei), Q57TT1. TbPYK enzyme, Kinase-Glo Plus ATP luminescence, 45 min. 410,000 tested, 0.12% active. Potency, µM (highest dose often 76.8 µM), without a hit: at the highest dose activity, negative = inhibition, actives largely listed as inhibitors; also: potency is read from the fitted curve at half-maximal effect; % is scaled to controls: 0 for no effect and ±100 for the full control effect; nearly all actives have a fitted effect of over 50% in size
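Quantitative HTS: titrated library compounds versus trypanosomal pyruvate kinase in TEA buffer (pH 7.2) containing KCl, MgCl2, BSA and Tween-20. Reactions were initiated with ADP, 130 uM final. Kinase-Glo Plus luminescence was read after 45 min at RT.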
CHX counter – Cycloheximide Counterscreen for Small Molecule Inhibitors of Shiga Toxin | cell reporter, cycloheximide protein synthesis inhibition counterscreen | AID 2314, 2010 | 300,000 tested, 12% active | max response, %; in the data active = max response mostly above about 13%, no sharp cut-off; inactive = mostly below about 14%; also: read at 38.3 µM for the half of the compounds with a filed dose; 0% is about no effect
Sm TGR block – qHTS Assay for the Inhibitors of Schistosoma Mansoni Peroxiredoxins. AID 485364, 2010. Potency, µM (top dose mostly 114 µM), for inactives: at the top dose activity change, negative = inhibition, hits mostly inhibitors. purified TGR, DTNB reduction, TNB absorbance 405 nm. 360,000 tested, 3% active. Schistosoma mansoni thioredoxin glutathione reductase (TGR), Q962Y6; also: potency is read from the fitted curve at half-maximal effect; % is scaled to controls: 0 for no effect and ±100 for the full control effect; nearly all actives have a fitted effect of over 60% in size
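TGR 20 nM + NADPH 100 uM (dispensed conc.), cpd preinc 15 min RT; start with NADPH (500 uM addition) then DTNB (15 mM addition). Kinetic TNB absorbance, 405 nm filter. Four-parameter Hill fit across titration.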
LmPK inh – qHTS Assay for Inhibitors of Leishmania Mexicana Pyruvate Kinase (LmPK). Q27686. 290,000 tested, 0.37% active. Potency, µM (top dose mostly 57.5 µM), without a hit: top-dose activity change, negative = inhibition, usual class: inhibitors. purified LmPK, Kinase-Glo ATP luminescence, 1 h; also: potency is read from the fitted curve at half-maximal effect; % is scaled to controls: 0 for no effect and ±100 for the full control effect
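Pyruvate kinase activity monitored as ATP production (luciferase luminescence). Conditions: 0.1 nM enzyme, 0.5 mM PEP, 0.1 mM ADP, 1 h, RT; normalized against uninhibited and no-enzyme wells.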
Shiga toxin inh – A qHTS for Small Molecule Inhibitors of Shiga Toxin | 290,000 tested, 9.2% active | Vero cells, Shiga toxin protein synthesis inhibition reporter | inhibition, % at 38.7 µM; in the data active = inhibition mostly above about 28%, no sharp cut-off; inactive = mostly below about 43%; also: 0% is about no effect
Numbers without * were called inactive; ? = inconclusive; . = not tested or not shown; [ ] = dose if it differs, or a comment. Unless noted, calls follow the shape of the dose curve; as a rule, active = well fitted curve in the direction sought with a large enough effect; inconclusive = small, poorly fitted or top-dose-only effect, or another doubt; inactive = no such curve, though single readings can be large; an effect the other way counts as inactive or inconclusive.

SMILES	FBPA Giardia inh	TbPYK inhibitor	CHX counter	Sm TGR block	LmPK inh	Shiga toxin inh
COc1ccc(/C=C/C(=O)O/N=C(\N)c2ccccn2)cc1OC	.	2%	.	.	.	.
Cn1cccc1/C=N/n1c(-c2ccc(C(C)(C)C)cc2)n[nH]c1=S	.	?	20	6%	20µM*	-13
O=C(N/N=C/c1cccc2ccccc12)c1cccs1	1%	1%	73*	0%	2%	87*
Cc1noc(C)c1CSc1nnc2ccccn12	3%	-7%	-3	0%	3%	-23
CCOc1ccc2nc(SCC(=O)N(C)C3CCS(=O)(=O)C3)[nH]c2c1 (configuration not stated)	-12%	-22%	-4	0%	0%	-24
Cc1cc(C)n2nc(SCCOc3ccccc3F)nc2n1	2%	6%	26*	-4%	-2%	114*
COc1cc(Cl)ccc1OCc1cc(C(=O)N(C)CC2CCCCO2)no1 (configuration not stated)	0%	-3%	40*	-17%	6%	88*
CC1CN(Cc2c(O)ccc3c(=O)c(-c4ccccc4)coc23)CC(C)O1 (configuration not stated)	0%	-4%	-6	1%	-6%	-1
Cn1c(SCc2ccc3c(c2)OCO3)nnc1-c1ccccc1	3%	5%	15*	-1%	-9%	22*
CCOC(=O)Cc1c(C)c2ccc(N(CC)CC)cc2oc1=O	-15%	-1%	19*	-5%	-4%	100*
COc1ccc(CSc2nc3ccccc3[nH]2)cc1	-5%	-10%	35*	19%	16µM*	74*
CCOCCn1c(N2CCN(c3ccccc3)CC2)nc2c1c(=O)[nH]c(=O)n2C	-1%	-4%	21*	7%	-12%	57
CC(=O)N1CCN(C(=O)c2ccc(Cl)c(NC(=O)c3cccs3)c2)CC1	.	2%	.	5%	.	.
C/C(=N\Nc1ccccn1)c1ccc(OC(F)F)cc1	-19%	-4%	18	0%	1%	38*
CC(C)C[C@@H](CC(=O)N[C@@H](CCCN)CC(=O)N[C@@H]1CCCC[C@H]1C(=O)N[C@H](CC(=O)N[C@@H](CCC(=O)O)CC(=O)O)Cc1ccccc1)NC(=O)[C@@H]1CNCC[C@H]1N	-27%	.	.	.	.	.
CC(C)=NOC[C@@H](O)[C@@H]1O[C@@H]2OC(C)(C)O[C@@H]2[C@H]1O	1%[12.9 µM]	.	.	.	.	.
C/C(=N\NC(=O)c1ccccc1Br)c1ccc(N2CCOCC2)cc1	-5%	2%	10	10%	-3%	35
Cc1ccc(OCCN2CCOCC2)cc1C	-1%	-3%	17*	2%	-9%	40
CCCCC(=O)NC(c1cccc([N+](=O)[O-])c1)c1c(OC(C)=O)ccc2ccccc12 (configuration not stated)	-8%	7%	17*	-18%	5%	5
O=S(=O)(c1ccc2c(c1)CCCC2)N1CCNCC1	.	0%	.	-16%	.	.
O=C(O)C(c1ccccc1)N1C(=O)/C(=C\c2ccc(-c3ccccc3Cl)o2)SC1=S (configuration not stated)	-7%	2%	4	14µM*	0%	46
Cn1cc(CCNCc2cn[nH]c2-c2ccc(-c3ccccc3)cc2)cn1	2%	-1%	31*	7%	8%	54*
CCOC(=O)CN(C(=O)CNC(=O)c1cccs1)C(C(=O)NC1CCCC1)c1ccncc1 (configuration not stated)	-2%	2%	2	0%[57.1 µM]	-11%	-22
C/C(=N\Nc1nccnc1Cl)c1c(F)c(F)c(F)c(F)c1F	-11%	-3%	11	-8%	-1%	29
O=S(=O)(Nc1ccncc1)c1ccc(Cl)c(Cl)c1	-11%	-4%	18*	-18%	2%	.
SMILES	FBPA Giardia inh	TbPYK inhibitor	CHX counter	Sm TGR block	LmPK inh	Shiga toxin inh
O=C(Nc1ccc(C(=O)N2CCN(c3ccccn3)CC2)cc1)c1ccc(Br)o1	.	-6%	.	45µM*	.	.
CC(=O)c1ccc(NC(=O)c2cc(C)nc3ccccc23)cc1	4%	-7%	28*	-3%	1%	28
CC1CCC(NC(=O)c2ccc(Br)o2)CC1 (configuration not stated)	.	-2%	.	.	.	.
COc1ccc(CNCc2c(F)cccc2F)cc1OC	?	9%	-3	?	-5%	-2
COc1ccc(C)cc1NC(=O)Nc1ccccc1	1%	0%	6	-14%	1%	-3
COc1ccc(C2/C=C\[C@H](O[Si](C)(C)C(C)(C)C)[C@H](C(C)C)CC(=O)N2Cc2ccccc2)cc1 (some centres not stated)	3%	.	3	.	.	6
O=C(CN1CCC(c2nc3ccccc3s2)CC1)N1CCCCC1	7%	-2%	16	-5%	1%	33
OC1CCN(c2c3c(nc4cc(-c5ccc(Cl)cc5)nn24)CCC3)CC1	-1%	3%	1	-5%	-3%	13
NC(=O)NC(=O)COC(=O)c1sc2ccccc2c1Cl	2%	-27%	4	13%	-3%	-6
Cc1ccc(C(=O)N/N=C2\CCSC2)cc1[N+](=O)[O-]	-6%	-6%	-1	-1%	0%	21
Cc1ccc(NCc2ccccc2F)cc1	-10%	-3%	9	1%	-5%	29*
O=C(c1cnn(-c2ccccc2)c1)c1ccc2ccccc2c1O	2%	3%	15*	6%	-1%	39
COc1ccc2c(c1)nc1n2CN(CC2CCCO2)CN1Cc1ccccc1 (configuration not stated)	4%	.	32*	-7%	-4%	49*
CC(C)c1ccc2[nH]c3c(c2c1)[C@@H]1CCN2C(=O)CCC[C@H](C3)[C@H]12	-1%	-15%	22*	-25%	4%	35*
Cc1cccc(Nc2nc(C)nc3c2oc2ccccc23)c1	-30%	4%	19*	12%	1%	42
CCN(CC)CCn1c(-c2ccccc2)nc2c(NCCO)nc(C)nc21	7%	.	.	.	.	.
CCCSCCCNC(=O)C1CCN(C(=O)c2cc3sccc3n2C)CC1	.	3%	.	-6%	.	.
CSc1nc(N)c2ncn([C@H]3O[C@H](COP(=O)(O)OP(=O)(O)O)[C@@H](O)[C@@H]3O)c2n1	8%	.	.	.	.	.
O=C(COc1ccc(Cl)cc1Cl)NC(=S)N1CCCc2ccccc21	-27%	?	43*	-15%	3%	67*
Cc1cc(C(=O)COC(=O)c2ccccc2Br)c(C)n1CC1CCCO1 (configuration not stated)	-8%	-8%	16	-6%	?	2
CCOC(=O)c1sc(S(C)(=O)=O)c2c1CCc1conc1-2	-27%	-1%	-2	13µM*	0%	-2
CC(C)Oc1cccc(C(=O)C2CCCN(Cc3ccon3)C2)c1 (configuration not stated)	-1%	-2%	8.4*	1%	-9%	25
O=C(CCNS(=O)(=O)c1ccc2c(c1)CCC(=O)N2)Nc1ccc2c(c1)OCCO2	-1%	-7%	29*	-27%	2%	56*
CCOc1ccc(CN(C)C(=O)CCNC(=O)c2ccco2)cc1	.	-2%	.	-5%	.	.
